Results on 18 compounds are retold here after PubChem BioAssay AID743060 (The Scripps Research Institute Molecular Screening Center, 2013).

Each structure is given as a SMILES string.

A short description of this test: T. brucei methionyl-tRNA synthetase enzyme inhibition – biochemical, radioactivity, round 1, late-stage follow-up (AID 743060). The conditions noted are these: purified enzyme, radiolabel aminoacylation, scintillation, 2 h; at 10 µM; stronger effect = higher value.
For orientation: inhibition means the drop in the measured response relative to a control, in per cent. Turning to `CC(=O)c1cn(CC(=O)Nc2cccc(C(F)(F)F)c2)c2ccccc12`, the inhibition was 39.3%.
For `CC(=O)c1c[nH]c(C(=O)NCc2cccc(C(F)(F)F)c2)c1`, the inhibition was 92.7%.
Regarding `O=C(Cn1cc(C(=O)C(=O)N2CCCC2)c2ccccc21)Nc1ccccc1`, the inhibition came out at 9.2%.
Turning to `Cc1[nH]c2ccc(Br)cc2c(=O)c1CN1CCCCCC1`, the inhibition amounted to 86.6%.
As for `O=C1CC(SCc2nc3ccccc3[nH]2)C(=O)N1c1cccc(Cl)c1` (stereo not drawn), the inhibition stood at 52.6%.
The figure for `Cc1ccc(C(=O)NCCc2nc3ccccc3[nH]2)cc1C` is -3.55%; for `O=C(Cn1cc(C(=O)COc2ccccc2)c2ccccc21)Nc1cccc(C(F)(F)F)c1` it is -11.8%; for `COc1ccccc1-n1c(SCC(=O)Nc2ccc(Cl)cc2)nc(O)c(Cc2ccccc2)c1=O` it is 67%.
Then `CC(=O)c1ccc(N2CCN(C(=O)CCCn3c(=O)[nH]c4ccc(Br)cc4c3=O)CC2)cc1`, with 97%.
`CC(CC(=O)Nc1cccc(Br)c1)=NNC(=O)c1ccc(O)cc1O`: the inhibition was 90.5%.
Then `O=C(NCc1nc2ccccc2[nH]1)C1=C[C@@H](c2csc3ccccc23)C[C@@H](OCCCCO)O1`, with 89.2%.
The figure for `COc1ccc(CCN(C(=O)c2cccc(F)c2)C2CC(=O)N(c3ccc(Br)cc3)C2=O)cc1` (stereo not drawn) is -7.62%; for `COc1ccc(NC(=O)C2CC(=O)n3c(nc4ccccc43)N2)cc1` (stereo not drawn) it is -13.4%.
The figure for `O=C(Cn1cc(C(=O)C2CC2)c2ccccc21)Nc1cccc(C(F)(F)F)c1` is 31.3%.
Take `O=C(CN1CCSC1=NCc1ccccc1)c1ccc(Cl)c(Cl)c1`: the inhibition was found to be 28%.
Turning to `CCN(CC)C(=O)C(=O)c1cn(CC(=O)Nc2cccc(OC)c2)c2ccccc12`, the inhibition stood at 86.4%.
The figure for `Oc1c(Cl)cc(Cl)cc1CNc1nc2ccccc2[nH]1` is 98.7%; for `CC(=O)N(CCc1ccccc1)C1CC(=O)N(c2ccc(Br)cc2)C1=O` (stereo not drawn) it is -21.2%.
